In the library only some 19% were active in any assay of this set; here they are far more common.
HT1080 IDH1KD tx: HT-1080 IDH1 knockdown cell toxicity (counter line); AID 686971; 360,000 compounds, 2% hits; HT-1080 IDH1 knockdown viability, ATP luminescence, 48 h; Potency, µM (doses to about 46.1 µM), most hits filed as cytotoxic
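% activity derives from luminescence (CellTiter-Glo), normalised to DMSO and no-cell wells. HT-1080-IDH1KD cells, 750/well, had 48 h compound exposure at 37 °C.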
IL1B secr inh: inflammasome signaling inhibition, IL-1 beta readout; activity change, % at 57.5 µM; THP-1 LPS/ATP IL-1B secretion, AlphaLISA, 16 h; active compounds read low; 360,000 compounds, 4.7% hits; in the data active means activity change below about -50%; inconclusive means mostly about -30% to -49%
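THP-1 cells pretreated 1 hr with compounds (up to 57.5 uM final), then stimulated with LPS (250 ng/mL final) plus ATP (1.25 mM final); secreted IL-1B measured by AlphaLISA after 16 hr, decreased signal indicating inhibition.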
TDP1 cell CPT: DT40-hTDP1 cell growth loss with CPT; chicken DT40 Tdp1-/-;hTDP1 cells + 20 nM CPT, ATP luminescence, 48 h; Potency, µM (doses to about 46.2 µM), hits mostly inhibitors; 420,000 compounds, 12% hits; further: nearly all actives have a fitted effect of over 55% in size
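Chicken DT40 Tdp1-/- cells complemented with human TDP1, 400 cells/well, exposed to compounds plus 20 nM camptothecin for at least 48 h at 37 C; viability read as ATP content by CellTiter-Glo luminescence.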
HT1080-NT tox: kills 2HG-producing HT-1080-NT fibrosarcoma cells; 360,000 compounds, 1.6% hits; Potency, µM (doses to about 46.1 µM), usual class: cytotoxic; HT-1080-NT fibrosarcoma viability, CellTiter-Glo ATP luminescence, 48 h; AID 686970;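 further: NT is the 2HG producing partner of a matched IDH1 knockdown line; nearly all actives have a fitted effect of over 55% in size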
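Toxicity toward the 2HG-producing NT line was scored as %Activity, normalised to DMSO and no-cell wells, from CellTiter-Glo luminescence after 48 hours' treatment.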
TDP1 cell noCPT: qHTS for Inhibitors of human tyrosyl-DNA phosphodiesterase 1 (TDP1): qHTS in cells in absence of CPT; DT40 Tdp1-/- hTDP1 cells, no CPT, ATP luminescence, 48 h; Potency, µM (top dose mostly 46.2 µM), hits mostly inhibitors; 420,000 compounds, 15% hits; further: nearly all actives have a fitted effect of over 55% in size
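No-CPT arm: Tdp1-/-;hTDP1 DT40 cells (400/well) plus compounds, incubated ≥48 hr at 37 °C. Readout CellTiter-Glo luminescence.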
ELG1 DNA repair: ELG1-dependent DNA repair inhibition; 330,000 compounds, 2.3% hits; Potency, µM (titrated, usually from 46.1 µM), most hits filed as inhibitors; HEK293T ELG1-luciferase reporter, luminescence, 16 h; DNA damage induced by 5-fluorouridine; further: nearly all actives have a fitted effect of over 55% in size
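HEK293T cells expressing luciferase-tagged ELG1 (2,000/well) received 5-Fluorouridine plus compound or DMSO for 16 hr at 37 °C. Luciferase was read by ONE-Glo luminescence after 30 min at room temperature.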
Numbers stand for hits; – = inactive; ? = inconclusive; · = not tested or not shown; ! = not confirmed by another sample; [ ] = dose if it differs, or a comment. Unless noted, the call rests on the fitted dose curve; in most records, active means well fitted curve in the direction sought with a large enough effect; inconclusive means small, poorly fitted or top-dose-only effect, or another doubt; inactive means no such curve, though single readings can be large; an effect the other way counts as inactive or inconclusive.

SMILES	HT1080 IDH1KD tx	IL1B secr inh	TDP1 cell CPT	HT1080-NT tox	TDP1 cell noCPT	ELG1 DNA repair
CCc1cc2c(=O)c(-c3ccc4c(c3)OCCO4)coc2cc1OS(C)(=O)=O	?	-86.6	–	–	?	?
CC(=O)Nc1cccc(NC(=O)Nc2ccc(F)cc2F)c1	–	–	–	–	?	?
O=C(Cc1ccccc1)Nc1cccc(-c2nc3cccnc3s2)c1	·	·	–	·	–	·
N#Cc1ccccc1Cn1c(=O)n(-c2ccc(F)c(Cl)c2)c(=O)c2sccc21	·	·	–	·	?	·
CC(=O)Nc1ccc(Nc2nc(-c3c(C)nc4ccccn34)cs2)cc1	2.9µM	?	1µM	?	0.82µM	·
COc1cc2nc(N3CCCN(C)CC3)nc(N(C)C)c2cc1OC	–	·	?	–	18µM	·
CCNc1ncc2nc(CCc3ccccc3)c(=O)n(C3CC3)c2n1	·	·	–	·	–	·
O=C1C(=O)N(C2CCN(C(=O)c3ccccc3Cl)CC2)CCN1Cc1ccc(F)cc1	·	·	–	·	–	·
CCN(CC)C(=O)OCc1c(-c2cccc(OC)c2)ncc2ccccc12	–	–	–	–	?	?
Cc1nn(C)c(C)c1CN(Cc1nc(CCC(C)C)no1)C(C)C	?	–	2.3µM	–	0.58µM	?
CCCOc1ccc(CNC(=S)N/N=C/c2ccc([N+](=O)[O-])cc2)cc1	?	–	?	?	21µM	–
COc1ccc(NC(=O)Cc2ccc(C)cc2)c([N+](=O)[O-])c1	–	–	–	–	?	–
COc1ccccc1NC(=O)C1=C(C)Nc2nc(-c3cccs3)nn2C1c1cccnc1 (stereo not given)	–	–	?	–	–	18.4µM
CC1CCC2(CC1)N=C(N)Nc1nc3ccccc3n12 (stereo not given)	–	–	–	–	–	–
COc1cccc2c1Oc1ncccc1N(C(=O)CCC(=O)NCc1cccc(C)c1)C2	–	–	–	–	–	–
Cc1cc(Cl)ccc1N(CC(=O)NCc1ccccc1)S(C)(=O)=O	–	–	–	–	–	–
COc1cc(NC(=O)Cn2nc(C(F)(F)F)c3c2CCC3)cc(OC)c1OC	·	·	?	·	9.2µM	·
COc1ccc([C@H]2CC(=O)C[C@@H](CCn3cc(Cc4ccccc4)nn3)O2)cc1	–	–	–	–	–	·
COc1ccccc1CN(C)C(=O)C(NC(=O)Cc1cccc2ccccc12)C(C)C (stereo not given)	–	-62	?	–	23µM	–
C=CC[C@H](CC(=O)N[C@H](CO)Cc1ccccc1)C(=O)N[C@@H](COC(=O)[C@@H](CC=C)Cc1ccc(F)cc1)Cc1c[nH]c2ccccc12	–	–	?	–	?	?
Cc1cccc(C(C)C)c1NC(=O)CN(C)Cc1cccc(F)c1	–	–	?	–	23µM	–
C=CCNC(=S)/N=c1/ccccn1CCC	–	–	?	–	23.1µM	–
COc1ccc(CC(=O)Nc2ccc(S(=O)(=O)N3CCCC3)cc2)c(OC)c1	–	–	–	–	–	–
COc1ccccc1NC(C)C(=O)N/N=C/c1ccccc1OCc1cccc(Br)c1 (stereo not given)	?	–	?	?	?	–
CC(=NNc1nc2ccccc2s1)c1ccncn1	?	-94	0.1µM	?	0.15µM	·
SMILES	HT1080 IDH1KD tx	IL1B secr inh	TDP1 cell CPT	HT1080-NT tox	TDP1 cell noCPT	ELG1 DNA repair
CCCCCn1c(CCNC(=O)CCC)nc2ccccc21	–	–	?	–	16.4µM	–
COCCCNC(=O)C[C@H]1C[C@H](C(=O)N2CCOCC2)[C@@]2(CCC3CCCC3)c3[nH]c4ccc(Cl)cc4c3CCN2C1=O	–	–	21µM	–	?	–
Cc1ccc[n+](CC(=O)Nc2cccc(Cl)c2)c1	–	–	–	–	–	–
CCCCCCc1nc2ccccc2c(=O)n1NC(=O)c1c(O)c2cccc3c2n(c1=O)CCC3	·	·	·	·	·	–
Cc1cc(C(=O)CN2C(=O)c3ccccc3S2(=O)=O)c(C)n1-c1ccccc1	–	–	21µM	–	23µM	?
Cc1ccc(C(=O)Nc2nnc(-c3ccc(C(C)(C)C)cc3)s2)cc1	–	–	?	–	?	?
CN(C)CCNC(=O)CCCn1c(=O)c2cccn2c2ccccc21	·	·	–	·	–	·
Cn1c(=O)c2cc(NC(=O)NCCc3cccs3)ccc2n1Cc1ccccc1	–	–	?	–	–	·
Cc1ccc(N2CCN(c3nc4ccccc4c4nnc(C)n34)CC2)c(C)c1	·	·	–	·	–	·
CNS(=O)(=O)c1cccc(C(=O)OCC(=O)Nc2ccc(OC)cc2[N+](=O)[O-])c1	–	–	33µM	–	6.5µM	–
COC(=O)c1ccc(CSc2nc3ccc(S(N)(=O)=O)cc3[nH]2)cc1	–	-100.6	–	–	–	?
CCOC(=O)c1c(C)n(C)c2ccc(OCC(O)Cn3c(C)nc4ccccc43)cc12 (stereo not given)	?	-54	?	–	18µM	12µM
Cc1cccc(C#Cc2ccccc2)n1	–	–	?	–	29.9µM!	?
CCc1ccc(Nc2nnc(SCC(=O)c3c(N)n(C4CC4)c(=O)[nH]c3=O)s2)cc1	–	–	–	–[9.24 µM]	–	?
Cc1ccc2cc(CN(Cc3ccccc3)Cc3nnnn3C3CCCC3)c(=O)[nH]c2c1	?	-63	18µM	?	13µM	?
Cc1cccc(NC(=O)CS(=O)(=O)c2nc(-c3ccccc3)cn2-c2cccc(Cl)c2)c1C	·	·	23µM	·	18µM	·
CCOC(=O)C1=CCN(S(=O)(=O)c2ccccc2F)C1c1ccc(F)cc1 (stereo not given)	–	–	?	–	?	·
O=C(CSCc1ccc(F)cc1)Nc1ccccc1C(=O)N1CCOCC1	–	–	–	–	–	–
COc1cc(NC(=O)c2nn(-c3ccc(F)cc3)c(=O)n(C)c2=O)cc(OC)c1OC	·	·	15µM	·	10µM	·

Assay outcomes from PubChem.
